{
  "source": "paper PMC5540273",
  "about": "(PLoS ONE, 2017);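 further: KINOMEscan kinase panel screen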",
  "data": [
    {"system": "T1, TRKC", "T1 construct": "gene NTRK3", "settings": "concentration: 1 μM, replicates: in singlicate; n = 1", "units": {"%Inh": "%"}, "values": [
      {"smiles": "Cn1cc(-c2ccc3c(c2)CCN3C(=O)Cc2cccc(Cl)c2)c2c(N)ncnc21", "note": "[GSK2606590]", "%Inh": 57},
      {"smiles": "COc1ccc(-c2coc3ccc(-c4nnc(SCc5ccc(OC)c(C(F)(F)F)c5)o4)cc23)cc1", "%Inh": 0},
      {"smiles": "CCS(=O)(=O)c1ccc(OC)c(Nc2nccc(-c3c(-c4cccc(NC(=O)c5c(F)cccc5F)c4)nn4ncccc34)n2)c1", "note": "[GSK326180]", "%Inh": 0},
      {"smiles": "O=C(Nc1cccc(-c2nn3ccccc3c2-c2ccnc(Nc3cccc(C(F)(F)F)c3)n2)c1)c1c(F)cccc1F", "note": "[GSK292658]", "%Inh": 0},
      {"smiles": "NCCCC(NC(=O)c1cc(Br)c(-c2ccnc3[nH]ccc23)s1)c1ccccc1.O=C(O)C(F)(F)F.O=C(O)C(F)(F)F", "note": "(stereo not shown) [GSK1287544]", "%Inh": 17},
      {"smiles": "CC(=O)Nc1nc2cnc(Nc3cc(NC(=O)c4cccc(C5(C#N)CC5)c4Cl)ccc3C)nc2s1", "%Inh": 0},
      {"smiles": "COc1ccc(CNC(=O)NC2CCN(c3ccnc(Nc4ccc(F)cc4)n3)CC2)cc1", "note": "[GSK1379788]", "%Inh": 6},
      {"smiles": "Clc1ccc(-c2nn3ncccc3c2-c2ccnc(Nc3ccc4c(c3)OCCO4)n2)cc1", "note": "[GW829116]", "%Inh": 0},
      {"smiles": "CC(C)(C)c1ccc2nccc(Nc3cccc(O)c3)c2c1", "note": "[GW856795]", "%Inh": 31},
      {"smiles": "COc1cc(Nc2nccc(N3CCC(NC(=O)Nc4cccc(C(C)=O)c4)C3)n2)cc(OC)c1OC", "note": "(stereo not shown) [GSK1379753]", "%Inh": 92.3},
      {"smiles": "COc1cc(Nc2nccc(-c3c(-c4cccc(NC(=O)c5c(F)cccc5F)c4)nn4ccccc34)n2)cc(OC)c1OC", "note": "[GSK323521]", "%Inh": 40},
      {"smiles": "COc1cccc(NC(=O)NC2CCN(c3ccnc(Nc4cc(OC)c(OC)c(OC)c4)n3)C2)c1", "note": "(stereo not shown) [GSK1379763]", "%Inh": 89},
      {"smiles": "O=C(O)C(F)(F)F.O=C(O)C(F)(F)F.O=c1[nH]ccc2nc(N[C@@H]3CCCNC3)nc(Nc3ccc(S(=O)(=O)N4CCOCC4)cc3)c12", "note": "[GSK2177277]", "%Inh": 98},
      {"smiles": "CCCCc1nn2ncccc2c1-c1ccnc(Nc2ccc(N3CCN(C)CC3)cc2)n1", "note": "[GW684941]", "%Inh": 66},
      {"smiles": "CN(c1ccc(NC(=O)Nc2cc(C(F)(F)F)ccc2F)cc1)c1ccnc(Nc2ccc(S(N)(=O)=O)cc2)n1", "note": "[GW809893]", "%Inh": 98.7},
      {"smiles": "Nc1ncc(-c2cccnc2)c2scc(-c3ccc4c(c3)CCN4C(=O)Cc3ccccc3)c12", "note": "[GSK683281]", "%Inh": 0},
      {"smiles": "Cc1ccc(C(=O)Nc2ccc(Nc3ccnc4cc(-c5nccs5)ccc34)cc2O)cc1.Cl", "note": "[GW494702]", "%Inh": 25},
      {"smiles": "COc1cc(Nc2nccc(N3CCC(NC(=O)c4cc5ccccc5s4)C3)n2)cc(OC)c1OC", "note": "(stereo not shown) [GSK1379760]", "%Inh": 35},
      {"smiles": "O=C(Nc1cccc(-c2nn3ccccc3c2-c2ccnc(Nc3cccc(F)c3)n2)c1)c1c(F)ccc(F)c1Cl", "note": "[GSK357952]", "%Inh": 0},
      {"smiles": "CN(C)Cc1ccc(-c2ccc3c(Nc4ccc(Oc5ccccn5)cc4)ccnc3c2)o1", "note": "[GW567148]", "%Inh": 35},
      {"smiles": "CNC(=O)c1ccccc1Nc1nc(Nc2ccc(N3CCOCC3)cc2)ncc1Cl.Cl", "note": "[GSK1576028]", "%Inh": 97.1},
      {"smiles": "Cl.Cl.NCC(NC(=O)c1cc(-c2ccccc2)c(-c2ccnc3[nH]ccc23)s1)c1ccccc1", "note": "(stereo not shown) [GSK1321561]", "%Inh": 6},
      {"smiles": "COc1ccc(Nc2nccc(N3CCC(NC(=O)Nc4cccc(OC)c4)C3)n2)cc1", "note": "(stereo not shown) [GSK1379742]", "%Inh": 76},
      {"smiles": "COC(=O)Nc1nc2cc(Oc3ccc(NC(=O)Nc4cc(C(F)(F)F)ccc4F)cn3)ccc2[nH]1.Cl.Cl", "note": "[GW681170]", "%Inh": 97},
      {"smiles": "O=C(Nc1n[nH]c2cc(-c3ccoc3)ccc12)C1CC1", "note": "[SB-738481]", "%Inh": 49},
      {"smiles": "CSc1cccc2c(-c3ccncn3)c(-c3ccc(F)cc3)nn12", "note": "[GW514786]", "%Inh": 0},
      {"smiles": "c1ccc(Oc2ccc(Nc3ccnc4cc(-c5ccc(CNCCN6CCOCC6)o5)ccc34)cc2)nc1", "note": "[GW567145]", "%Inh": 42},
      {"smiles": "Nc1ncnc2c1nc(-c1ccccc1)n2-c1ccccc1", "note": "[SKF-97293]", "%Inh": 36},
      {"smiles": "Cl.c1ccc(-c2ccc3c(Nc4ccc5[nH]ccc5c4)ccnc3c2)nc1", "note": "[GW440138]", "%Inh": 23},
      {"smiles": "Cl.NC(=O)c1cccc(Nc2nccc(Nc3ccc(Oc4c(Cl)cccc4Cl)c(Cl)c3)n2)c1", "note": "[GW659009]", "%Inh": 11},
      {"smiles": "Cc1occc1-c1ncc(OC[C@@H](N)Cc2c[nH]c3ccccc23)cc1-c1ccc2[nH]nc(C)c2c1.O=C(O)C(F)(F)F", "note": "[GSK682037]", "%Inh": 0},
      {"smiles": "Cc1ccc(C(=O)N2CC[C@@H](O)C2)cc1-n1c(C)cc(OCc2ccc(F)cc2F)c(Br)c1=O", "%Inh": 0},
      {"smiles": "Oc1cc(Nc2ccnc3cc(I)ccc23)ccc1F", "note": "[GW552771]", "%Inh": 26},
      {"smiles": "c1ccc(-c2n[nH]cc2Nc2ccnc3ccccc23)nc1", "note": "[GW694077]", "%Inh": 21},
      {"smiles": "CC(C)c1nc(-c2cccc(NS(=O)(=O)c3c(F)cccc3F)c2F)c(-c2ccnc(Nc3ccc(N4CCOCC4)nc3)n2)s1", "note": "[GSK2008607]", "%Inh": 51},
      {"smiles": "Cn1cc(-c2[nH]c3cc(NC(=O)[C@H](N)C4CCCCC4)cc4c3c2C=NNC4=O)cn1", "%Inh": 57},
      {"smiles": "C[C@@H](Oc1cc(-n2cnc3cc(-c4ccnc(NCCS(C)(=O)=O)c4)ccc32)sc1C(N)=O)c1ccccc1Cl", "note": "[GSK907232]", "%Inh": 30}
    ]}
  ]
}
